Data published in PubChem BioAssay (NCATS).
Results filed as inconclusive are left out. Active and inactive are the calls of the source. Unless noted, calls come from the whole dose curve; as a rule, active = well fitted curve in the direction sought with a large enough effect; inconclusive = small, poorly fitted or top-dose-only effect, or another doubt; inactive = no such curve, though single readings can be large; an effect the other way counts as inactive or inconclusive.

How the values were obtained:
[1] = molecular target: Alpha-galactosidase (Coffea arabica) (UniProt Q42656); assay: Counterscreen for Glucocerebrosidase Inhibitors: qHTS Assay for Coffee Bean alpha-Galactosidase at pH 4.5 (AID 957); note: series mostly up to about 77 µM
In short: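 Coffee bean alpha-galactosidase 2 nM, substrate 4-MU-alpha-Gal 80 uM, pH 4.5 citrate/Tween-20, 20 min RT. Cpd titration 0.7 nM–77 uM. Stop pH 10, fluorescence 365/440 nm; Hill-equation AC50.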

[2] = molecular target: Alpha-galactosidase (Coffea arabica) (UniProt Q42656); assay: Counterscreen for Glucocerebrosidase Inhibitors: qHTS Assay for Coffee Bean alpha-Galactosidase at pH 5.9 (AID 998)
In short: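 Green coffee bean enzyme (2 nM final) was incubated with compounds (0.7 nM–77 uM) and 4-methylumbelliferyl alpha-D-galactopyranoside (80 uM) in citrate buffer pH 5.9, 20 min at room temperature. High-pH stop; fluorescence 365/440 nm; AC50 from Hill fits.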

[3] = Validation screen for inhibitors of Lassa infection (AID 463096; calls by dose curve)
[4] = Inducers of the Endoplasmic Reticulum Stress Response (ERSR) in human glioma: Validation (AID 504836)
In short: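 Stably transfected U87-MG human glioma cells carrying a GRP78-based luminescent sensor were seeded at 1000 cells/well, pin-dosed with compounds and incubated 16 h. Luciferase reagent was then added, and end-point luminescence was read after 10 min at room temperature.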

[5] = qHTS for Inhibitors of the Functional Ribonucleoprotein Complex (vRNP) of Lassa (LASV) Arenavirus: LASV Primary Screen - GLuc reporter signal (AID 1347082; calls by dose curve; tested in HEK293 reporter line; note: series mostly up to about 57 µM; nearly all actives have a fitted effect of over 60% in size)
[6] = qHTS for Inhibitors of the Functional Ribonucleoprotein Complex (vRNP) of Lassa (LASV) Arenavirus: Viability assay - alamar blue signal for LASV Primary Screen (AID 1347083; calls by dose curve; tested in HEK293 reporter line; note: series mostly up to about 57 µM; nearly all actives have a fitted effect of over 80% in size)
[7] = qHTS for Inhibitors of the Functional Ribonucleoprotein Complex (vRNP) of Lymphocytic Choriomeningitis Arenaviruses (LCMV): Viability assay - alamar blue signal for LCMV Primary Screen (AID 1347085; calls by dose curve; tested in HEK293 reporter line; note: series mostly up to about 57 µM; nearly all actives have a fitted effect of over 80% in size)
[8] = molecular target: Nucleoprotein (Lymphocytic choriomeningitis virus (strain Armstrong)) (UniProt P09992); assay: qHTS for Inhibitors of the Functional Ribonucleoprotein Complex (vRNP) of Lymphocytic Choriomeningitis Arenaviruses (LCMV): LCMV Primary Screen - GLuc reporter signal (AID 1347086; calls by dose curve; note: series mostly up to about 57 µM; nearly all actives have a fitted effect of over 70% in size)

Measured: Potency

Alpha-galactosidase (Coffea arabica), sequence (Q42656 whole entry, looked up): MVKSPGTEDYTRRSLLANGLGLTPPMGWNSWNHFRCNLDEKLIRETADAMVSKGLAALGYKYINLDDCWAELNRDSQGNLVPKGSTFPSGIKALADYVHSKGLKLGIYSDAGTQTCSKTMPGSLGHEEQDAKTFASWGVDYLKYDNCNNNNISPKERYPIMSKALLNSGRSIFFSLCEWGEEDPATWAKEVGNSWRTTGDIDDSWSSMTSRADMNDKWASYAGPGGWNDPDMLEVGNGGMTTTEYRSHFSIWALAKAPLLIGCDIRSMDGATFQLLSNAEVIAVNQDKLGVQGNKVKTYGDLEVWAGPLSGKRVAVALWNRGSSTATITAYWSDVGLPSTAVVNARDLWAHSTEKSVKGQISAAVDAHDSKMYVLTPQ
Nucleoprotein (Lymphocytic choriomeningitis virus (strain Armstrong)), sequence (P09992 whole entry, looked up): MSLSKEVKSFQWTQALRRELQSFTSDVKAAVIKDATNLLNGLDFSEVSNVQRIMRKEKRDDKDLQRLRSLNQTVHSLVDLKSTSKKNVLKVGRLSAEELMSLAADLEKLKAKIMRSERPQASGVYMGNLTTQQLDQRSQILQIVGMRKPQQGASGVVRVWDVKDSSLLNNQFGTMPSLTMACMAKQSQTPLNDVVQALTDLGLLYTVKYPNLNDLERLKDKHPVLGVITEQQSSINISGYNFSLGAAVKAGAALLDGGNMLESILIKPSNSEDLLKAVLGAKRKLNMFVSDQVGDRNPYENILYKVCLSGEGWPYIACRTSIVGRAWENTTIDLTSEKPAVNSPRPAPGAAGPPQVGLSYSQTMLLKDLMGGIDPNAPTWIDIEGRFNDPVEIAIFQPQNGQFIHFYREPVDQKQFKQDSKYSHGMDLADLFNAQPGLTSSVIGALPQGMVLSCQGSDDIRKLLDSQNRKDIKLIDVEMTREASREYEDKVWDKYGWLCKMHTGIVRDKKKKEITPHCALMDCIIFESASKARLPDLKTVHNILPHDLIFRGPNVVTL

COc1ccccc1N1CCN(CCCNc2c(C)c(=O)n(C)c(=O)n2C)CC1
inactive: [1] | [2] | [3] | [4] | [5] | [6] | [7] | [8]

CNC(=O)c1cc2c(cn1)[nH]c1ccccc12
inactive: [1] | [2] | [3] | [4] | [5] | [6] | [7] | [8]

N[C@H](C(=O)O)[C@H](O)C(=O)O
inactive: [1] | [2] | [3] | [4] | [5] | [6] | [7] | [8]

NCCCCN=C(N)N
inactive: [1] | [2] | [3] | [4] | [5] | [6] | [7] | [8]

CC(=O)SCC[N+](C)(C)C
inactive: [1] | [2] | [3] | [4] | [5] | [6] | [7] | [8]

O=C(Nc1cccc(C(=O)Nc2ccc(S(=O)(=O)O)c3cc(S(=O)(=O)O)cc(S(=O)(=O)O)c23)c1)Nc1cccc(C(=O)Nc2ccc(S(=O)(=O)O)c3cc(S(=O)(=O)O)cc(S(=O)(=O)O)c23)c1
inactive: [1] | [2] | [3] | [4] | [5] | [6] | [7] | [8]

NC1(C(=O)O)CCCCC1
inactive: [1] | [2] | [3] | [4] | [5] | [6] | [7] | [8]

NCCCS(=O)(=O)O
inactive: [1] | [2] | [3] | [4] | [5] | [6] | [7] | [8]

C=CC[C@H](N)C(=O)O
inactive: [1] | [2] | [3] | [4] | [5] | [6] | [7] | [8]

O=c1[nH]ccc2c(O)cccc12
inactive: [1] | [2] | [3] | [4] | [5] | [6] | [7] | [8]

CN[C@H](CC(=O)O)C(=O)O
inactive: [1] | [2] | [3] | [4] | [5] | [6] | [7] | [8]

NCCS(=O)O
inactive: [1] | [2] | [3] | [4] | [5] | [6] | [7] | [8]

N=C(N)SCCN
inactive: [1] | [2] | [3] | [4] | [5] | [6] | [7] | [8]

O=c1onc2cnc3ccccc3n12
inactive: [1] | [2] | [3] | [4] | [5] | [6] | [7] | [8]

O=C1CCC(c2ccc(-n3ccnc3)cc2)=NN1
inactive: [1] | [2] | [3] | [4] | [5] | [6] | [7] | [8]

CC(C)(CO)Cc1cc(C(C)(C)C)c(O)c(C(C)(C)C)c1
inactive: [1] | [2] | [3] | [4] | [5] | [6] | [7] | [8]

COc1ccccc1N1CCN(CCN(C(=O)c2ccc(F)cc2)c2ccccn2)CC1
inactive: [1] | [2] | [3] | [4] | [5] | [6] | [7] | [8]

Oc1cc2c(cc1O)CN(C(=S)NCCc1ccc(Cl)cc1)CCC2
inactive: [1] | [2] | [3] | [4] | [5] | [6] | [7] | [8]

NOCC(=O)O
inactive: [1] | [2] | [3] | [4] | [5] | [6] | [7] | [8]

COc1ccc(-c2ccc(N)[n+](CCCC(=O)O)n2)cc1
inactive: [1] | [2] | [3] | [4] | [5] | [6] | [7] | [8]

NCCCCN
inactive: [1] | [2] | [3] | [4] | [5] | [6] | [7] | [8]

CN1CCN(c2nc3cc(C(F)(F)F)ccc3n3cccc23)CC1
inactive: [1] | [2] | [3] | [4] | [5] | [6] | [7] | [8]

O=C1NC(c2cccc([N+](=O)[O-])c2)=CCN1c1ccccc1O
inactive: [1] | [2] | [3] | [4] | [5] | [6] | [7] | [8]

O=C(O)C1=CCNCC1
inactive: [1] | [2] | [3] | [4] | [5] | [6] | [7] | [8]

COc1ccccc1N1CCN(CCCCN2C(=O)c3ccccc3C2=O)CC1
inactive: [1] | [2] | [3] | [4] | [5] | [6] | [7] | [8]

N=C(N)SCCc1cnc[nH]1
inactive: [1] | [2] | [3] | [4] | [5] | [6] | [7] | [8]

NCCCCCCCCCCN
inactive: [1] | [2] | [3] | [4] | [5] | [6] | [7] | [8]

CCC(=O)N1CCN(C(=O)c2ccccc2)CC1
inactive: [1] | [2] | [3] | [4] | [5] | [6] | [7] | [8]

N[C@@H](CS(=O)O)C(=O)O
inactive: [1] | [2] | [3] | [4] | [5] | [6] | [7] | [8]

COc1cc(N)c(Cl)cc1C(=O)OCCN1CCCCC1
inactive: [1] | [2] | [3] | [4] | [5] | [6] | [7] | [8]

CCSC(=N)N
inactive: [1] | [2] | [3] | [4] | [5] | [6] | [7] | [8]

O=C(O)c1cc2cc(F)ccc2[nH]1
inactive: [1] | [2] | [3] | [4] | [5] | [6] | [7] | [8]

CCCCCCCCCCCCCCC[C@H](O)[C@H](N)CO
inactive: [1] | [2] | [3] | [4] | [5] | [6] | [7] | [8]

CC(C)(C=O)Cc1cc(C(C)(C)C)c(O)c(C(C)(C)C)c1
inactive: [1] | [2] | [3] | [4] | [5] | [6] | [7] | [8]

Cc1nc(N=Nc2ccc(S(=O)(=O)O)cc2S(=O)(=O)O)c(COP(=O)(O)O)c(C=O)c1O
inactive: [1] | [2] | [3] | [4] | [5] | [6] | [7] | [8]

N#CC(C#N)=C(N)/C(C#N)=C/c1ccc(O)cc1
inactive: [1] | [2] | [3] | [4] | [5] | [6] | [7] | [8]

O=C(O)c1cc([N+](=O)[O-])ccc1NCCCc1ccccc1
inactive: [1] | [2] | [3] | [4] | [5] | [6] | [7] | [8]

Cc1nc2c(OCc3ccccc3)cccn2c1CC#N
inactive: [1] | [2] | [3] | [4] | [5] | [6] | [7] | [8]

C[N+](C)(CCCCCC[N+](C)(C)CCCN1C(=O)c2cccc3cccc(c23)C1=O)CCCN1C(=O)c2cccc3cccc(c23)C1=O
inactive: [1] | [2] | [3] | [4] | [5] | [6] | [7] | [8]

N[C@@H](Cc1c[nH]c2ccccc12)C(=O)O
inactive: [1] | [2] | [3] | [4] | [5] | [6] | [7] | [8]

Cc1cccc(C(=O)NCN2CCN(c3ccccc3C#N)CC2)c1
inactive: [1] | [2] | [3] | [4] | [5] | [6] | [7] | [8]

CCCN(CC1CC1)c1nc(C)nc(Nc2c(Cl)cc(Cl)cc2Cl)c1Cl
inactive: [1] | [2] | [3] | [4] | [5] | [6] | [7] | [8]

Cc1nc(N=Nc2cc(S(=O)(=O)O)c3cc([N+](=O)[O-])cc(S(=O)(=O)O)c3c2)c(COP(=O)(O)O)c(C=O)c1O
inactive: [1] | [2] | [3] | [4] | [5] | [6] | [7] | [8]

Cn1cc(C(=O)OCC2CCN(CCNS(C)(=O)=O)CC2)c2ccccc21
inactive: [1] | [2] | [3] | [4] | [5] | [6] | [7] | [8]

[Li+]
inactive: [1] | [2] | [3] | [4] | [5] | [6] | [7] | [8]

COc1cc(CNC(=O)CCCCCCC(C)C)ccc1O
inactive: [1] | [2] | [3] | [4] | [5] | [6] | [7] | [8]

NC(N)=NC(N)=Nc1ccccc1
inactive: [1] | [2] | [3] | [4] | [5] | [6] | [7] | [8]

Nc1ccc(N2C(=O)c3ccccc3C2=O)c(Cl)c1
inactive: [1] | [2] | [3] | [4] | [5] | [6] | [7] | [8]

O=c1[nH]c2ccccc2c2ccccc12
inactive: [1] | [2] | [3] | [4] | [5] | [6] | [7] | [8]

CNc1cc(NS(=O)(=O)c2ccc(N)cc2)nc(NC)n1
inactive: [1] | [2] | [3] | [4] | [5] | [6] | [7] | [8]

Nc1ccc(-c2nc3ccc(-c4nc5ccc(N)cc5[nH]4)cc3[nH]2)cc1
inactive: [1] | [2] | [3] | [4] | [5] | [6] | [7] | [8]

N#C/C(=C\c1ccc(O)c(O)c1)C(=O)Nc1ccccc1
inactive: [1] | [2] | [3] | [4] | [5] | [6] | [7] | [8]
